# Compounds with a hit are over-represented: about 4.1% of the library has one in this group of screens.
# MEKK2 mut-MEK5: MEK5 binding signal on mutant MEKK2 PB1, primary screen, biochemical, multiplex bead flow cytometry, Alexa488-MEK5; Alexa488-MEK5 binding to MEKK2 mutant; percent response, % at 10 µM; actives 0.35% (n = 290,000); in the data active = percent response above about 24%, passing the limit was not always enough
# Mot1-301 SUMO: yeast Mot1-301 growth rescue at high temperature, primary screen, SUMOylation pathway inhibitor project, S. cerevisiae, ATP luminescence, 38.5C; S. cerevisiae Mot1-301 growth rescue; percent above DMSO median, 100 means doubled; growth rescue, % at 18.8 µM; actives 1% (n = 320,000);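 active = every valid replicate shows activation above 250% relative to neutral control wells; inactive = the rest, any valid replicate at or below 250%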;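 also: OY570 slx delta 5 strain wells were the positive control but not used for scaling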
# MEKK2 WT-MEK5: modulators of MEK5 binding to wildtype MEKK2, primary screen, biochemical, multiplex bead flow cytometry, Alexa488-MEK5. Alexa488-MEK5 binding to MEKK2 WT; actives lie on both sides. actives 1.1% (n = 290,000). Mitogen-activated protein kinase kinase kinase 2 (Homo sapiens), Q9Y2U5. binding response (% of control), % at 10 µM; in the data active = binding response below about 67% or above about 130%
# CHT PAM: CHT positive allosteric modulators, primary screen, cell-based, membrane potential dye, choline EC20. High affinity choline transporter 1 (Homo sapiens), Q9GZV3. actives 0.49% (n = 310,000). B-score at 10 µM. CHT-expressing cells; active compounds read high; LV-AA mutant CHT in HEK293 cells;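 active = initial fluorescence not abnormally high and integrated response B-score, plate-corrected, over 3 SD above library mean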
# CHT block: inhibitors of human choline transporter CHT; actives 0.86% (n = 310,000); AID 488975, 2010; CHT-expressing cells, membrane potential dye, choline response; active compounds read low; B-score at 10 µM; High affinity choline transporter 1 (Homo sapiens), Q9GZV3;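 active = B-score over 3 SD under the library average, and starting fluorescence ratio not unusually high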;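 also: choline stimulus applied at its EC90 after an EC20 pre-addition; B-score computed on integrated fluorescence ratio after choline addition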
# MEKK3 PB1 HTS: modulators of MEKK3-MEK5 PB1 binding, primary screen, biochemical, wildtype MEKK3, multiplex bead flow cytometry, Alexa488-MEK5; binding response (% of control), % at 10 µM; bead-based flow cytometry, Alexa488-MEK5 binding to MEKK3; actives lie on both sides; 0 = blocked by unlabeled MEK5, 100 = vehicle; actives 1.4% (n = 290,000); AID 1529, 2009;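 active = binding response more than 3 SD above or below the average of its plate-row segment, actives on both sides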;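 also: Alexa488 bead fluorescence after subtracting the streptavidin-only scavenger bead signal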
# Target sequence (Q99759 whole entry, looked up): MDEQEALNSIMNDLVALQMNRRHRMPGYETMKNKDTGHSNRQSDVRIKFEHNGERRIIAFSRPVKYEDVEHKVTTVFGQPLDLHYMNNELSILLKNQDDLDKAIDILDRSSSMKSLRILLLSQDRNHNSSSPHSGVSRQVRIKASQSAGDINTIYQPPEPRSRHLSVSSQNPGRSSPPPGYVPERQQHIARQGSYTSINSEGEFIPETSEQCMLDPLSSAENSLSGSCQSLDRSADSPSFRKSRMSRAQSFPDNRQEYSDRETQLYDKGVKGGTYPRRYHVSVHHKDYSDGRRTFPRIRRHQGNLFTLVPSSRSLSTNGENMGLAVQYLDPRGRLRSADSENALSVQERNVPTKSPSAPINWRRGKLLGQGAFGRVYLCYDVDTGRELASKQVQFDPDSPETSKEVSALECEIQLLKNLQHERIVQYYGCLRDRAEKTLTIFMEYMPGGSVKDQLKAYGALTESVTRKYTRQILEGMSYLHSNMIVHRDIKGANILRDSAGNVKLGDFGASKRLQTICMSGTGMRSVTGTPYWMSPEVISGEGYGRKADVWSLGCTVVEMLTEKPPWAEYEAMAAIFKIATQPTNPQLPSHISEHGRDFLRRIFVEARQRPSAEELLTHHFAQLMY
# Yeast Mot1 SUMO: growth restoration of Mot1-301 yeast on galactose, dose response, SUMO pathway inhibitor project, whole organism, S. cerevisiae, ATP luminescence, cherry-picked samples | shares compounds with Mot1-301 SUMO | S. cerevisiae Mot1-301 galactose growth, 24 h; -100 = growth of slx-deleted rescue strain | growth activity, percent, % at 42 µM | 2,300 tested, under 10 active | AID 493004, 2010;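 active = Signal drops as the depositor expects, and the fitted half-maximal dose is no more than ten times the top valid tested dose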;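 also: more negative values mean stronger growth rescue toward the control strain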
# * hit, by the source's call; i = inactive; x = no result shown; + = active, no number.
SMILES,MEKK2 mut-MEK5,Mot1-301 SUMO,MEKK2 WT-MEK5,CHT PAM,CHT block,MEKK3 PB1 HTS,Yeast Mot1 SUMO
CC(=O)Nc1ccc(NC(=O)C(C)OC(=O)C2CCN(S(=O)(=O)c3ccc4c(c3)OCCO4)CC2)cc1 (stereo not drawn),x,-14,x,i,i,x,x
COc1ccc2c(c1)c(CC(=O)OCC(N)=O)c(C)n2C(=O)c1ccc(Cl)cc1,15,674*,111,i,i,117,0
CC1(NC(=O)Cn2cc(C(F)(F)F)ccc2=O)CCS(=O)(=O)C1 (stereo not drawn),x,-11,x,x,x,x,x
CCCCN(C/C=C/c1ccccc1OC)Cc1ccccc1,9,529*,111,i,i,106,0
CCN1CSC(=S)N(Cc2ccccc2)C1,1,153,102,i,i,103,x
CCCn1c(=O)c2ccccc2n2c(SCC(=O)c3ccccc3)nnc12,12,7,114,i,i,100,x
CCc1cc2c(=O)c(-c3nc4ccccc4[nH]3)coc2c(CN2CCCCC2)c1O,2,477*,97,i,i,95,-1
C/C(CC(=O)Nc1cccc(C(F)(F)F)c1)=N\NC(=O)c1cnccn1,1,-3,97,i,i,101,x
Cc1nc(-c2ccncc2)sc1C(=O)Nc1ccc(Br)cc1,14,745*,112,i,i,104,0
Cc1cc([N+](=O)[O-])ccc1NC(=O)CSc1nccc(=O)[nH]1,2,378*,102,i,i,101,0
Cn1c(CN2CCOCC2)nnc1SCC(=O)Nc1cc(Cl)ccc1Cl,-10,611*,95,i,i,94,2
COC(=O)c1ccccc1NC(=O)C(C)Oc1ccccc1 (stereo not drawn),-3,-4,103,i,i,100,x
O=C(NCc1ccccn1)C1CC(c2ccc(Cl)c(Cl)c2)=NO1 (stereo not drawn),-2,+,95,i,i,86,0
O=C(NCCc1csc(-c2ccccc2)n1)c1cccs1,17,7,115,i,i,111,x
COc1ccccc1NS(=O)(=O)NC(=O)c1c(C)[nH]c2ccccc12,5,-24,102,i,i,103,x
CCOc1cc(-c2ccccc2)nc(N)n1,-1,460*,100,i,i,94,0
CCCCNc1ccc(C(CC(N)=O)NC(=O)Cc2cccc3ccccc23)cc1[N+](=O)[O-] (stereo not drawn),2,15,101,i,i,100,x
CNC(=O)NNC(=O)c1csc(-c2ccc(C(F)(F)F)cc2Cl)n1,-12,381*,76,i,i,78,0
O=C1CCc2cc(S(=O)(=O)N3CCC(C(=O)NC4CCCC4)CC3)ccc2N1,4,518*,108,i,i,110,0
CC(C)CN1C=C2C(=O)C(C)(OC(=O)CCc3ccccc3)C(=O)C=C2C=C1c1ccc(C#N)cc1 (stereo not drawn),6,1,135,i,i,118,x
CC(C)(C)c1ccc(Cn2nnc3c(=O)[nH]c(C4CCCN(C(=O)Cc5cccs5)C4)nc32)cc1 (stereo not drawn),2,-3,92,i,i,101,x
OC(c1ccccc1)(C1CCCCC1)C(CN1CCOCC1)c1ccccc1 (stereo not drawn),4,460*,104,i,i,103,0
COc1ccc(S(=O)(=O)n2nc(-c3ccc(Cl)cc3)cc2N)cc1OC,6,388*,104,i,i,105,0
Cc1ccccc1Cn1nc(C)c(NC(=O)c2noc3c2CCCC3)c1C,6,11,108,i,i,106,x
COc1ccccc1CCNC(=O)c1ccc(NC(=O)CC2SC(N3CCCC3)=NC2=O)cc1 (stereo not drawn),x,-2,x,i,i,x,x
SMILES,MEKK2 mut-MEK5,Mot1-301 SUMO,MEKK2 WT-MEK5,CHT PAM,CHT block,MEKK3 PB1 HTS,Yeast Mot1 SUMO
Cc1ccc(C(=O)O)cc1[N+](=O)[O-],x,365*,x,x,x,x,-1
COCCNC(=O)c1cc(-c2cccs2)on1,6,18,107,i,i,104,x
COc1cc(C(=O)Nc2ccc3c(c2)ncn3C)cc(OC)c1OC,0,-20,105,i,i,104,x
COc1ccc(N2CCN(C(=O)Cn3nnc(-c4ccc(OC)c(OC)c4)n3)CC2)cc1,4,385*,104,i,i,101,0
O=C1c2cc(N3CCCC3)c([N+](=O)[O-])cc2C(=O)N1c1ccccc1,-1,377*,100,i,i,100,1
O=C(c1ccc(F)cc1)C(CN1CCOCC1)c1ccccc1 (stereo not drawn),3,372*,96,i,i,102,-2
C=CC(=O)NC1CC2CCC1(C)C2(C)C (stereo not drawn),-5,459*,98,i,i,100,1
Cc1c(NC(=O)C(C)Sc2nnc(-c3ccccc3)o2)c(=O)n(-c2ccccc2)n1C (stereo not drawn),3,373*,107,i,i,103,0
CN(C)S(=O)(=O)c1ccc(C(=O)/C=C/c2cccnc2)cc1,-5,644*,95,i,i,96,0
O=C(O)c1ccc(N=C2NC(=O)C(CO)(CO)S2)cc1,1,767*,98,i,i,100,0
O=C(CCN1C(=O)/C(=C/c2ccccc2Cl)SC1=S)NC1C=CS(=O)(=O)C1 (stereo not drawn),-7,5,95,i,i,97,x
CC1(C)SC(=S)N(NC(=O)Nc2ccccc2)C1N(O)C(=O)Nc1ccccc1 (stereo not drawn),1,-21,96,i,i,103,x
COc1ccc2cc(N=Cc3nc(-c4ccc(C)cc4)oc3O)cnc2c1,-12,16,79,i,i,90,x
CCCCCCCn1ccc(=N)cc1,1,-5,105,i,i,103,x

# Source: PubChem
